Most compounds without a hit are left out; they make up all but 2.5% or so of the library.
ABCB6 inh MLPCN: blocks the human ABCB6 transporter; 0.19% of 360,000 active; Q9NP58; K562-ABCB6 porphyrin accumulation, flow cytometry, 1 h; hits give low values; fluorescence ratio to DMSO, % at 10 µM;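 active = fluorescence ratio to DMSO below 75%, the collection mean minus 3 SD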;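 note: signal is porphyrin accumulated inside mitochondria; 100% equals median channel fluorescence of DMSO control wells; lower ratio means ABCB6 inhibition with less porphyrin fluorescence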
Target sequence (Q9NP58 whole entry, looked up): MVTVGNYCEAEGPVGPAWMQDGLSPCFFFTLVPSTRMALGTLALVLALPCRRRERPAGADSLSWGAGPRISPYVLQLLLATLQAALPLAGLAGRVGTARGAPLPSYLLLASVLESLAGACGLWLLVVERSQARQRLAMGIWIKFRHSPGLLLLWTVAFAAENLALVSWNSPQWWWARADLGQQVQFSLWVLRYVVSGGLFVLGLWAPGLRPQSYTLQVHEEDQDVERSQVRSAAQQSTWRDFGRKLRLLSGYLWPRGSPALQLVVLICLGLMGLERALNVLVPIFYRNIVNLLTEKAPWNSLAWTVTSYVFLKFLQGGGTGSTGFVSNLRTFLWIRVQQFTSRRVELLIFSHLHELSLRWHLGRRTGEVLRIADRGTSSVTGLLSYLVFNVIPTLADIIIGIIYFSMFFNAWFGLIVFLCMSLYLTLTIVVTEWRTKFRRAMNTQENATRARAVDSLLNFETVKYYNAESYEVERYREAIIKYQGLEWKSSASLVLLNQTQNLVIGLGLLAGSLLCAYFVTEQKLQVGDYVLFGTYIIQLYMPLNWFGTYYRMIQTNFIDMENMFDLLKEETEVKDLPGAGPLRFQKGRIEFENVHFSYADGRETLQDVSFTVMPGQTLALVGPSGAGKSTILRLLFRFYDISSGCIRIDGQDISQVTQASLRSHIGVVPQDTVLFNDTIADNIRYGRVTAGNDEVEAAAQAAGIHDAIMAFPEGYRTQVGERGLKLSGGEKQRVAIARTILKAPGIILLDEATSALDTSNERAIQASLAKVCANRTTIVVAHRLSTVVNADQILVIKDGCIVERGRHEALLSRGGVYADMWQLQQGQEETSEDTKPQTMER
Exocytosis inh: blocks lytic granule exocytosis; TALL-104 LAMP-1 surface exposure, flow cytometry; cells stimulated with thapsigargin and PMA; inhibition, % at 10 µM; 0.66% of 360,000 active; AID 651702;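 active = inhibition above about 55%, limit read from the data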
rCAG binder: binds r(CAG) RNA repeats | r(CAG) RNA repeat, TO-PRO-1 dye displacement fluorescence | 1.3% of 370,000 active | inhibition, % at 3 µM;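 active = inhibition above the plate cutoff, the mean of all test compounds on that plate plus 3 SD, cut at about 35% in these data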;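 note: 0% = DMSO alone and 100% = 100 µM mitoxantrone as full dye displacement; higher means more dye released from RNA so lower well fluorescence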
PG9 binder: binds the HIV-1 gp120 antibody PG9 | TR-FRET gp120-PG9 antibody binding | inhibition, % at 6.7 µM | 0.43% of 360,000 active | AID 624416; in the data active = inhibition above about 8.5%
PG9 bind confirm: confirmation of small molecules binding HIV-1 gp120 antibody PG9; shares compounds with PG9 binder; inhibition, % at 6.7 µM; TR-FRET PG9 antibody binding, biochemical; 90% of 1,500 active; in the data active = inhibition above about 9%
PGV04 Ab binding: PGV04 control antibody binding, counter-screen; shares compounds with PG9 binder; TR-FRET PGV04 antibody-gp120 binding, biochemical; inhibition, % at 6.7 µM; 95% of 1,500 active; in the data active = inhibition above about 9.5%
* hit, by the source's call; · = no result given.

SMILES	ABCB6 inh MLPCN	Exocytosis inh	rCAG binder	PG9 binder	PG9 bind confirm	PGV04 Ab binding
CC(=O)c1cccc(NC(=O)CNC(=O)c2sc3ccccc3c2Cl)c1	120	2	6	15*	17*	41*
COC(=O)C1=C(O)/C(=C\c2ccc(CNC(=O)C(=O)Nc3ccc(C)cc3)o2)N=C1C	93	-5	20	-2	·	·
CC(=O)c1sc(Nc2ccccn2)nc1C	96	0	1	30*	38*	51*
Cc1nc(N2CCC(C)CC2)c2c(C)c(C(=O)Nc3ccc(C(F)(F)F)cc3)sc2n1	101	-1	0	42*	8	11*
CN1CCN(C(c2cccc(C(F)(F)F)c2)c2nnnn2Cc2ccccc2)CC1 (configuration not stated)	102	2	-11	0	·	·
CCN(CC)C(=O)CSc1nc(N)c(C#N)c(-c2cccs2)c1C#N	104	0	4	44*	18*	30*
CSc1nc(SC(C)C(=O)O)c2c3c(sc2n1)COC(C)(C)C3 (configuration not stated)	92	11	11	9.0*	21*	30*
O=C(Cc1cccc2ccccc12)Nc1ccc(-c2cc3ccccc3oc2=O)cc1	88	-1	20	19*	35*	45*
CN(Cc1ccc(F)cc1)C(=O)CN1C(=O)C2(OCCCO2)c2ccccc21	·	·	-2	·	·	·
CCOc1ccc(N(C(C)C(=O)N2CCOCC2)S(C)(=O)=O)cc1 (configuration not stated)	96	-2	1	-1	·	·
CSc1ccc(C#N)cc1NC(=O)c1ccc(Cl)cc1Cl	97	-2	1	11*	19*	24*
Cc1cc(-c2n[nH]c(=S)n2/N=C/C(Cl)=C/c2ccccc2)n[nH]1	103	-2	32	1	·	·
CCCC(O)(CCN1CCCCC1)c1ccc(OCC)cc1 (configuration not stated)	98	6	0	1	·	·
COc1cc(/C=C2/NC(=O)NC2=O)cc(Br)c1OCc1ccccc1	102	3	3	0	·	·
O=C(COC(=O)c1ccc2ccccc2c1)Nc1ncc(C(F)(F)F)cc1Cl	95	1	-1	15*	18*	27*
COc1ccc(C(C)=O)cc1CN1C(=O)C(Cc2ccccc2)ON=C1c1ncccc1C (configuration not stated)	108	21	-2	0	·	·
O=C(Cc1ncc(C(F)(F)F)cc1Cl)NCCc1ccccn1	102	9	-3	1	·	·
CCCCC1=CC2=C(c3ccco3)C(=O)C(C)(OC(=O)c3ccc(OC)cc3)C(=O)C2=CN1CCCCO (configuration not stated)	105	0	-6	13*	19*	24*
CCOC(=O)C1CCN(S(=O)(=O)c2ccc(Cl)cc2)CC1	98	-5	-7	-2	·	·
CCCN1C(=O)/C(=C/c2cc(C)n(C)c2C)SC1=Nc1ccc(OC)cc1	112	2	12	-1	·	·
COc1ccc(C2NC(=O)c3sc4nc(C)c(C(C)=O)c(-c5ccc(Cl)cc5)c4c3N2)cc1 (configuration not stated)	99	-2	2	9.3*	22*	40*
O=[N+]([O-])c1ccc(-c2cn3c(n2)CCC3)cc1	92	1	0	-1	·	·
CCCCC1=CC2=C(c3ccco3)C(=O)C(C)(OC(=O)c3ccc(OC)cc3)C(=O)C2=CN1C(CO)CO (configuration not stated)	92	-17	-6	13*	14*	17*
CCOC(=O)C(=O)NCc1ccc(/C=C2/N=C(C)C(C(=O)OCC)=C2O)o1	96	-3	8	-10	·	·
CC(C)C1Cc2ccccc2-c2[nH]c(=S)[nH]c(=O)c21 (configuration not stated)	103	-1	6	30*	4	6
SMILES	ABCB6 inh MLPCN	Exocytosis inh	rCAG binder	PG9 binder	PG9 bind confirm	PGV04 Ab binding
CCCCOc1ccc(C(=O)NC2CCCCN(Cc3cccc(C(F)(F)F)c3)C2=O)cc1 (configuration not stated)	·	·	3	·	·	·
COc1ccc(S(=O)(=O)N(C)C)cc1NC(=O)c1ccc(OCC(=O)N2CCOCC2)c(OC)c1	106	0	1	1	·	·
CC(=O)Nc1ccc2nc(NC(=O)COc3ccccc3C)sc2c1	100	0	8	-1	·	·
CC(C)(C)NC(=O)C(c1ccncc1)n1c(=O)c(-c2ccco2)nc2ccccc21 (configuration not stated)	·	-10	19	-1	·	·
O=C(COC(=O)C1CCN(S(=O)(=O)c2cccs2)CC1)c1ccccc1	95	-1	-1	1	·	·
CC1CCCCN1S(=O)(=O)c1ccc(N(C(=O)c2cnccn2)C(C(=O)NC2CCCCC2)c2cccs2)cc1 (configuration not stated)	94	13	1	-2	·	·
N/C(=N\OC(=O)COc1ccc2ccccc2c1Br)c1cccnc1	·	·	20	10*	14*	19*
CN(C)CCNc1nc(-c2ccccc2F)c2sccc2n1	102	11	1	1	·	·
Cc1cc(C)c(S(=O)(=O)c2cccc(Cl)c2)c(=O)[nH]1	92	-1	-3	-3	·	·
COc1ccc(C(=O)Nc2nc3ccc(S(C)(=O)=O)cc3s2)cc1	95	0	12	46*	41*	58*
CCCCC1=CC2=C(c3ccco3)C(=O)C(C)(OC(=O)c3ccc(OC)cc3)C(=O)C2=CN1C1CC1 (configuration not stated)	105	5	-4	12*	22*	29*
CCCCN(c1ccccc1)S(=O)(=O)c1cccc2cccnc12	96	-3	-5	1	·	·
CCOC(=O)c1cc2sc(C)cc2n1CC(=O)Nc1cccc(C)c1C	100	-1	0	11*	11*	17*
CCCCn1c(SCC(=O)NCc2ccccc2)nc2ccc(N3CCOCC3)cc2c1=O	99	-4	4	19*	35*	56*
CN(C)c1ccc(N=Cc2nc(-c3ccccc3)oc2OC(=O)c2ccccc2)cc1	95	-3	0	-3	·	·
O=C(C1=C(O)C(=O)N(Cc2ccco2)C1c1cccnc1)c1cc2ccccc2o1 (configuration not stated)	111	10	4	15*	31*	46*
O=C(/C=C(\Nc1ccc(Br)c(F)c1)c1ccccc1)c1ccccc1	·	·	1	0	·	·
COc1ccc2c(c1)c1nc3n(c(=O)c1n2CC(=O)Nc1ccccc1)CCCS3	98	-2	5	13*	26*	36*
COc1cccc(C(=O)Nc2nnc(-c3ccc(OC)cc3OC)s2)c1	97	-9	1	31*	31*	41*
CCc1nnc(NC(=O)c2ccc(Cl)c(S(=O)(=O)N3CCc4ccccc4C3)c2)s1	85	0	4	20*	24*	34*
Cc1cccc(-n2c(Cc3cc(=O)[nH]c(=O)[nH]3)nnc2SCC(=O)N2CCc3ccccc32)c1	104	-1	4	0	·	·

Screens from PubChem BioAssay.
